Among all 310,000 compounds or so, about 14,000 (4.5%) showed an effect of 50% or more. The effect is printed as a negative number. Many of the other results were omitted from the sample, so strong results are more common in it than they were.
target: human ether-à-go-go-related gene (hERG) potassium channel (human, UniProt Q12809); experiment: primary screen, population patch clamp on CHO cells stably expressing hERG; higher = less effect of the substance
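Note: peak tail current of the secondary pulse compared with the same well before compound.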

Sequence of human ether-à-go-go-related gene (hERG) potassium channel (Q12809 whole entry, looked up): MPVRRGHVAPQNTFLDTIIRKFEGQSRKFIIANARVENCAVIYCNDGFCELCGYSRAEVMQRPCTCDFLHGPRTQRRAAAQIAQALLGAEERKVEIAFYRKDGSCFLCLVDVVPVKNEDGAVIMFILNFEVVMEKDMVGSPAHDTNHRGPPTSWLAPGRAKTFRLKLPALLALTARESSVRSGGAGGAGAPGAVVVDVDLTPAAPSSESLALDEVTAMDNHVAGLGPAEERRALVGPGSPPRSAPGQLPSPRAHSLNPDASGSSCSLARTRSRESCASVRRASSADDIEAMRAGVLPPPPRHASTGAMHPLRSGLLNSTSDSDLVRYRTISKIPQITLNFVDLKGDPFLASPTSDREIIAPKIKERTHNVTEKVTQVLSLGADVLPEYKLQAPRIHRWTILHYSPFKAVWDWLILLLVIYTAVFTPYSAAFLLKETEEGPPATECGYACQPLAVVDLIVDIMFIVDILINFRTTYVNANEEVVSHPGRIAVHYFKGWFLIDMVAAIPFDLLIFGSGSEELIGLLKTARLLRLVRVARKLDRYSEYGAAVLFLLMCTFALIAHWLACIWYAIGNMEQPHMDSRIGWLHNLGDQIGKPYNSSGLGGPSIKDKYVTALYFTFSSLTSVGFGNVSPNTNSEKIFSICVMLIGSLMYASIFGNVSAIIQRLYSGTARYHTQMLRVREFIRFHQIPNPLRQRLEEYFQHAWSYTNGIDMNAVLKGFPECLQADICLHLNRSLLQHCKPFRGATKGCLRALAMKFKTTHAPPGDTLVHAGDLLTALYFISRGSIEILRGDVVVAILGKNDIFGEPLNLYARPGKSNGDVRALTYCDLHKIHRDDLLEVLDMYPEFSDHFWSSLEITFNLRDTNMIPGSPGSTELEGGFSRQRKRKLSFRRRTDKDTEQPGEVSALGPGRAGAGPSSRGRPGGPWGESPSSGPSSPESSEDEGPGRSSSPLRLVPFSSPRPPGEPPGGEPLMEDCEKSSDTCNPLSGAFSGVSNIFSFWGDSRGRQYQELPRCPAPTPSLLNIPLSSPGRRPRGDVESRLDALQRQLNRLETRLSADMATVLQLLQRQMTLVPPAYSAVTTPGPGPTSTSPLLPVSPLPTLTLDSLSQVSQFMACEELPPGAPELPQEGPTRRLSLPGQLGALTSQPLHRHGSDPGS

Structure (SMILES) | hERG current change (%, negative = inhibition) at 10uM
COc1ccc(N(C(C)C(=O)N/N=C/c2ccc(OC)c(OC)c2)S(C)(=O)=O)cc1 (centres unmarked) | 5.24%
CC(=O)N1CCN(C(=O)c2ccc(-c3ccccc3Cl)o2)CC1 | -20%
O=C(NCc1ccccc1)C1=C[C@@H](c2ccccc2)C[C@@H](OCc2ccc(CO)cc2)O1 | -14.4%
COc1ccc(C(=O)c2coc3ccc(O)c(CN4CCCCC4)c23)cc1 | -76.9%
CCOC(=O)c1c(CSc2nc(C)cc(C)c2C#N)n(C)c2cc(Br)c(OC(C)=O)cc12 | 8.76%
Cc1ccc(NC(=O)C2C3C=CC4(O3)C2C(=O)N(CCCN2CCCCC2)C4C(=O)NC2CCCCC2)cc1Cl (centres unmarked) | 16.3%
C/C(=N/NC(=O)CSc1ccccn1)c1ccc([N+](=O)[O-])cc1 | -64.2%
COc1ccc(C2=NOC(Cn3nc(C(=O)NCc4ccccc4OC)cc3-c3ccccc3)C2)cc1 (centres unmarked) | -16.2%
N#Cc1ccccc1OCc1cccc(S(=O)(=O)N2CCOCC2)c1 | -38.9%
Cc1ccc(N2C(=O)C(CC(=O)Nc3cccc(F)c3)N(CCc3ccncc3)C2=O)cc1 (centres unmarked) | -52.3%
O=C(O)C(Cc1c[nH]c2ccccc12)N1C(=O)C2C3c4ccccc4C(c4ccccc43)[C@@H]2C1=O (some centres unmarked) | 18%
Cc1cc(NC(=O)CN2C(=O)NC(c3ccccc3)(c3ccc(C)c(C)c3)C2=O)no1 (centres unmarked) | -48.5%
O=C(NC(=S)NCc1ccccc1)c1ccc(Br)o1 | -7.42%
CC(=O)c1ccc(NC(=O)C(C)Sc2nnc(C3CCCCC3)o2)cc1 (centres unmarked) | -4.84%
Cc1ccc(C(=O)NCC(=O)OCC(=O)c2ccc3c(c2)NC(=O)CO3)cc1 | -60.6%
Cc1ccc(S(=O)(=O)N2CCN(S(=O)(=O)c3ccc4c(c3)OCCO4)CC2)cc1 | 8.43%
N#Cc1ccccc1Cn1c(-c2cscn2)nc2ccccc21 | -7.78%
CCCCn1c(=O)c(C(=O)OCC)c(O)c2ccccc21 | 2.18%
O=C(CN1C2CCCC1CC(NC(=O)c1ccccc1)C2)Nc1ccccc1 (centres unmarked) | -50.7%
COc1ccc(C(CNC(=O)c2cccc(S(=O)(=O)N3CCCC3)c2)N2CCCC2)cc1 (centres unmarked) | -22.9%
COc1ccc2[nH]c(=O)c(CN(C(=O)c3cccnc3)c3cccc(C)c3)cc2c1 | 11.5%

Structure (SMILES) | hERG current change (%, negative = inhibition) at 10uM
CC(Nc1nc(N2CCN(S(C)(=O)=O)CC2)nc2ccccc12)c1ccccc1 (centres unmarked) | -60.9%
COc1cc2nc(CN(CCC(C)C)Cc3nc4cc(OC)c(OC)cc4c(=O)[nH]3)[nH]c(=O)c2cc1OC | -2.68%
CSc1nnc(C)c(=O)n1COC(=O)COc1ccc2ccccc2c1 | -7.33%
Cc1ccc(C(c2sc3nc(C)nn3c2O)N2CCN(c3ccccc3)CC2)cc1 (centres unmarked) | -5.32%
COc1cc(OC)c(OC)cc1CN1CCCC(C(=O)c2ccc3c(c2)OCO3)C1 (centres unmarked) | -67.1%
CCCCCn1c(CN2CCN(C(=O)OCC)CC2)nc2c1c(=O)n(C)c(=O)n2C | -34.6%
COc1ccc(S(=O)(=O)N2CCc3ccccc32)cc1C(=O)O | -6.25%
COCCNC(=O)C1CCC(CNS(=O)(=O)c2c(C)cc(C)cc2C)CC1 (centres unmarked) | 7.72%
c1ccc(Cn2nnnc2CN2CCN(Cc3ccc4c(c3)OCO4)CC2)cc1 | -61.1%
COc1ccc(NC(=O)Cn2c(=O)cnc3ccccc32)cc1S(=O)(=O)N1CCCCC1 | -10.9%
O=C(NCCN1CCOCC1)c1ccc([N+](=O)[O-])cc1[N+](=O)[O-] | -0.151%
OC(CN1CCN(c2ccc(F)cc2)CC1)c1ccc(Cl)cc1 (centres unmarked) | -37.9%
O=C(CCNS(=O)(=O)c1ccccc1)OCC(=O)c1ccc(Cl)cc1 | -30%
CCNC(=O)C(=O)Nc1ccc([N+](=O)[O-])cc1 | 2.37%
COCCCNC(=O)C1CCN(S(=O)(=O)N(CC(C)C)CC(C)C)CC1 | 13.4%
O=C(CCC1CCCCC1)NNC(=O)NC12CC3CC(CC(C3)C1)C2 | 13.2%
O=C(NCC1CCCN(Cc2cccc(F)c2)C1)c1cccc2ccccc12 (centres unmarked) | -17.6%
Cn1c(N2CCCC2)nc2c1c(=O)n(Cc1ccc(Cl)cc1)c(=O)n2C | -68.6%
COc1ccc(C(CNC(=O)C2CC2)N(C)C)cc1 (centres unmarked) | 1.52%
COC(=O)C1C(O)CCC2CN3CCc4c([nH]c5ccccc45)C3CC21 (centres unmarked) | -21.1%

Source: PMC4336329 (PLoS ONE, 2015)
